Laboratory results reported in the supplement of paper PMC7156485.
Where “and” joins values, the source holds several entries; their conditions need not be identical. Equal entries are not always repeated. ± gives the standard deviation of the averaged measurements.

Columns and labels:
Conditions in all cases: concentration: 10 µM; 24 h
HCC1569 [1] = experiment: cell number relative to DMSO (% of DMSO); higher = more cells (less growth inhibition / toxicity)
Method in brief: (§1)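 HCC1569 and TDF cells were seeded at 800 per well in 384-well plates in RPMI with 10% FBS and treated with compounds at 10 µM for 24 h at 37 °C, in triplicate. After fixation in 3.7% formaldehyde, cells were stained with a rabbit anti-H1.0 antibody, an AlexaFluor 647 secondary and DAPI, and six fields per well were imaged at ×10. H1.0 nuclear intensity or cell number is given as percent of the plate control, using the median of replicates, with HCC1569 values smoothed for positional effects.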

TDF [2] = experiment: as above
Method in brief: as §1

TDF [3] = experiment: H1.0 immunofluorescence intensity relative to DMSO (% of DMSO); higher = stronger H1.0 induction, active = 120 or more
Method in brief: as §1

HCC1569 [4] = experiment: H1.0 immunofluorescence intensity relative to DMSO (% of DMSO); higher = stronger H1.0 induction, active = 140 or more
Method in brief: as §1
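Wherever H1.0 immunofluorescence intensity relative to DMSO is given: TDF is a line of transformed human dermal fibroblasts of mesenchymal origin.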
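Wherever cell number relative to DMSO is given: TDF denotes transformed human dermal fibroblasts of mesenchymal origin.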

| SMILES | cell number (HCC1569 [1]) | cell number (TDF [2]) | H1.0 immunofluorescence intensity (TDF [3]) | H1.0 immunofluorescence intensity (HCC1569 [4]) |
| --- | --- | --- | --- | --- |
| COc1cc(O)c2c(=O)c(O)c(-c3ccc(O)c(O)c3)oc2c1 [Rhamnetine] | 91.7 | 89.5 | 93 (inactive) | 130 (inactive) |
| Nc1nc2ccc(Cl)cc2c2nc(-c3ccco3)nn12 | 99.2 | 102 | 96 (inactive) | 118 (inactive) |
| CCCCCC(O)CCC1C(O)CC(=O)C1CCCCCCC(=O)O (stereo not given) [13,14-Dihydro-prostaglandin E1] | 97.1 | 104 | 94.9 (inactive) | 103 (inactive) |
| CCCn1c(=O)c2[nH]c(-c3ccc(OCC(=O)Nc4ccc(C#N)cc4)cc3)nc2n(CCC)c1=O | 105 | 114 | 96.6 (inactive) | 102 (inactive) |
| COc1cc2nc(N3CCN(C(=O)c4ccco4)CC3)nc(N)c2cc1OC.Cl [Prazosin.HCl] | 107 | 105 | 92 (inactive) | 95.8 (inactive) |
| N[C@H](C(=O)O)c1cc(O)cc(O)c1 [(S)-3,5-Dihydroxyphenylglycine] | 101 | 105 | 96.4 (inactive) | 97.4 (inactive) |
| CN1CCN(c2ccc3c(c2)NC(=C2C(=O)N=c4cccc(F)c4=C2N)N3)CC1 | 81.3 | 72.6 | 93.5 (inactive) | 149 (active) |
| CC(C)c1ccc(C(=O)N=C(N)N)cc1S(C)(=O)=O [N''-[4-isopropyl-3-(methylsulfonyl)benzoyl]guanidine] | 101 | 93.4 | 99.1 (inactive) | 100 (inactive) |
| COc1ccccc1N1CCN(CCCNc2c(C)c(=O)n(C)c(=O)n2C)CC1 [Urapidil, 5-Methyl-] | 105 | 121 | 96.7 (inactive) | 108 (inactive) |
| COC(=O)c1ccccc1O [Methyl salicylate] | 100 | 104 | 92.2 (inactive) | 113 (inactive) |
| c1ccc(-c2ccc(C(c3ccccc3)n3ccnc3)cc2)cc1 (stereo not given) [Bifonazole] | 101 | 98.2 | 86.2 (inactive) | 122 (inactive) |
| NC(Cn1ccc(=O)c(O)c1)C(=O)O [L-Mimosine] | 101 | 86.3 | 105 (inactive) | 102 (inactive) |
| CCC(CCC(C)C1CCC2C3CC=C4CC(O)CCC4(C)C3CCC12C)C(C)C (stereo not given) | 99.8 | 92.5 | 105 (inactive) | 90.6 (inactive) |
| CC(O)C(=O)C1=Nc2c([nH]c(N)nc2=O)NC1 (stereo not given) [Sepiapterin] | 105 | 113 | 97.4 (inactive) | 99.1 (inactive) |
| CCCn1c(=O)c2c(ncn2C)n(CCC)c1=O [1,3-Dipropyl-7-methylxanthine] | 99.5 | 101 | 93.1 (inactive) | 94.8 (inactive) |
| Cn1c(-c2ccc3c(c2)OCO3)cc(=O)c2ccccc21 [Graveoline] | 103 | 99.8 | 101 (inactive) | 96.9 (inactive) |
| CCN(Cc1ccncc1)C(=O)C(CO)c1ccccc1 (stereo not given) [Tropicamide] | 104 ± 5.5 | 105 ± 8.1 | 98.4 (inactive) | 100 (inactive) |
| CC(N)(Cc1ccc(O)cc1)C(=O)O (racemic) [DL-alpha-Methyl-p-tyrosine] | 103 | 117 | 114 (inactive) | 106 (inactive) |
| CN(C)CCOC(=O)COc1ccc(Cl)cc1.Cl [Centrophenoxine hydrochloride] | 101 | 98.6 | 103 (inactive) | 107 (inactive) |
| CCCCCC(O)c1cccc(OCc2ccc3ccccc3n2)c1 (stereo not given) | 103 and 102 | 107 and 102 | 104 (inactive) and 91.2 (inactive) | 110 (inactive) and 101 (inactive) |
| CCC1OC(=O)C(C)C(OC2CC(C)(OC)C(O)C(C)O2)C(C)C(OC2OC(C)CC(N(C)C)C2O)C(C)(OC)CC(C)C(=O)C(C)C(O)C1(C)O (stereo not given) [Clarithromycin] | 98.4 | 93 | 94.3 (inactive) | 94.6 (inactive) |
| Cl.O=c1n(CCCN2CCN(c3cccc(Cl)c3)CC2)nc2ccccn12 [Trazodone hydrochloride] | 102 | 116 | 89.5 (inactive) | 101 (inactive) |
| CNC(=C[N+](=O)[O-])NCCSCc1ccc(CN(C)C)o1.Cl [Ranitidine hydrochloride] | 101 | 113 | 91.6 (inactive) | 85.1 (inactive) |
| N#CC(=Cc1ccc(O)cc1)C(N)=C(C#N)C#N | 99 | 96.7 | 95.4 (inactive) | 110 (inactive) |
| CCN1CCCC1CNC(=O)c1c(O)c(Cl)cc(Cl)c1OC.O=C(O)C(O)C(O)C(=O)O [S(+)-Raclopride L-tartrate] | 101 | 105 | 90.3 (inactive) | 99.9 (inactive) |

| SMILES | cell number (HCC1569 [1]) | cell number (TDF [2]) | H1.0 immunofluorescence intensity (TDF [3]) | H1.0 immunofluorescence intensity (HCC1569 [4]) |
| --- | --- | --- | --- | --- |
| CCOc1nc2cccc(C(=O)O)c2n1Cc1ccc(-c2ccccc2-c2nc(=O)o[nH]2)cc1 | 79.7 | 101 | 103 (inactive) | 137 (inactive) |
| COc1cc2nc(N3CCN(C(=O)C4COc5ccccc5O4)CC3)nc(N)c2cc1OC (stereo not given) [Doxazosin] | 96.5 | 107 | 100 (inactive) | 113 (inactive) |
| CNc1cc(NS(=O)(=O)c2ccc(N)cc2)nc(NC)n1.Cl.Cl [Ro 04-6790 dihydrochoride] | 107 | 108 | 98.7 (inactive) | 84.4 (inactive) |
| Cc1nc2sccn2c(=O)c1CCN1CCC(=C(c2ccccc2)c2ccc(F)cc2)CC1 [Diacylglycerol kinase inhibitor I] | 87.2 | 111 | 96 (inactive) | 118 (inactive) |
| CC(=O)NC(C(=O)O)C(C)(C)SN=O (stereo not given) [S-Nitroso-N-acetylpenicillamine] | 105 | 109 | 90.5 (inactive) | 96.7 (inactive) |
| CCCCCCCCCCCCCCCCCCCCC(=O)O [Heneicosanoic acid] | 102 | 95.5 | 98.5 (inactive) | 103 (inactive) |
| Cc1nn(C)c2nc(NNC(=O)Nc3cc(Cl)nc(Cl)c3)cc(C(C)C)c12 | 66 | 12.8 | 170 (active) | 140 (active) |
| CC12CCC(=O)C=C1CCC1C2CCC2(C)C1CCC2(O)C(=O)CO (stereo not given) [Cortexolone] | 98.2 | 99.3 | 90.2 (inactive) | 96.2 (inactive) |
| CC#CCOC(=O)c1c(C)nc2sc3c(c2c1N)CCC(O)C3 (stereo not given) | 87.1 | 85.8 | 99.5 (inactive) | 134 (inactive) |
| COc1cc2nc(N3CCN(C(=O)C4CCCO4)CC3)nc(N)c2cc1OC (stereo not given) [Terazosin] | 99.9 | 87.9 | 93.9 (inactive) | 98.2 (inactive) |
| CC(C)(CCCCCCCCCCC(C)(C)CC(=O)O)CC(=O)O [3,3,14,14-tetramethylhexadecanedioic acid] | 102 | 97.7 | 96.6 (inactive) | 93.7 (inactive) |
| Nc1nc(N)c2nc(CNc3ccc(C(=O)NC(CCC(=O)O)C(=O)O)cc3)cnc2n1 (stereo not given) [Aminopterin] | 80.8 | 87.6 | 87.8 (inactive) | 75.9 (inactive) |
| CC1(COc2ccc(CC3SC(=O)NC3=O)cc2)CCCCC1 (stereo not given) [Ciglitazone] | 99.8 | 91.8 | 102 (inactive) | 96.6 (inactive) |
| Cl.c1ccc(CN2CCC3(CCCc4ccccc43)CC2)cc1 [L-687,384 hydrochloride] | 103 | 96 | 93.7 (inactive) | 103 (inactive) |
| COC(=O)C1=C(C)NC(C)=C(C(=O)OCC(C)C)C1c1ccccc1[N+](=O)[O-] (stereo not given) [Nisoldipine] | 94.9 | 104 | 89.9 (inactive) | 116 (inactive) |
| O=[N+]([O-])c1ccc(CSc2ncnc3c2ncn3C2OC(CO)C(O)C2O)cc1 (stereo not drawn) [S-(4-Nitrobenzyl)-6-thioinosine] | 99 | 111 | 92.2 (inactive) | 80.6 (inactive) |
| N[C@H](CCC(=O)NCS(=O)(=O)O)C(=O)O [gamma-D-Glutamylaminomethylsulfonic acid] | 101 | 109 | 96.1 (inactive) | 93.6 (inactive) |
| C1COC(NC(C2CC2)C2CC2)=N1 [Rilmenidine hemifumarate] | 95.7 | 108 | 89.5 (inactive) | 107 (inactive) |
| CCCCc1oc2ccccc2c1C(=O)c1cc(I)c(OCCN(CC)CC)c(I)c1.Cl [Amiodarone hydrochloride] | 98.5 | 92 | 98.9 (inactive) | 101 (inactive) |
| COc1ccc2c(c1)c(CC(=O)O)c(C)n2Cc1ccc(Cl)cc1 [1-(4-Chlorobenzyl)-5-methoxy-2-methylindole-3-acetic acid] | 104 | 91 | 96.8 (inactive) | 103 (inactive) |
| CCOC(=O)c1c2c3c(cccc3[nH]c1=O)C(=O)c1ccccc1-2 | 99.7 | 108 | 94.2 (inactive) | 99.9 (inactive) |
| COc1ccc(-c2cnc3c(-c4ccsc4)cnn3c2)cc1 [VEGF Receptor 2 Kinase Inhibitor IV] | 94.9 | 95.5 | 89 (inactive) | 109 (inactive) |
| C1CCN2CC3CC(CN4CCCCC34)C2C1.O.O.O.O.O.O=S(=O)(O)O (stereo not given) | 103 | 94.3 | 107 (inactive) | 98.4 (inactive) |
| O=c1cc(-c2ccccc2)oc2cc(O)cc(O)c12 [Chrysine] | 101 | 99.8 | 93.8 (inactive) | 92.7 (inactive) |
| CC(C)C1C2CCC(C2)C1N.Cl (stereo not given) | 99.9 | 105 | 93 (inactive) | 90.8 (inactive) |
